Experimental data as given in PubChem BioAssay.
Activity calls are given as the source filed them.

Legend:
[1] = test system: PRMT1 (protein arginine N-methyltransferase 1); assay: PRMT1 binders on small-molecule microarrays, primary screen, biochemical, small-molecule microarray, 635 nm fluorescence (AID 1088); conditions: small-molecule microarray binding, higher = more signal;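 further: binding of Prmt1 protein to compounds spotted on small-molecule microarray slides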
[2] = yeast growth modulation, basal conditions, primary screen, YJM789 clinical isolate, OD600, 24 h (AID 1089);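 further: growth of clinical yeast isolate S. cerevisiae YJM 789 seeded 1000 cells per well; test concentration not given here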; conditions: S. cerevisiae YJM789 growth, higher = more signal, called active from +8 up or from −8 down
[3] = fission yeast growth modulation, primary screen, strain 972, OD600, 24 h, no modulator (AID 1090);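 further: basal condition with compound alone and no growth modifier present; test concentration not given here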; conditions: S. pombe 972 growth, higher = more signal, called active from +8 up or from −8 down
[4] = S. cerevisiae growth modulation with rapamycin, primary screen, strain BY4716, OD600, 96 h (AID 1091); conditions: higher = more signal, called active from +8 up or from −8 down; further: test concentration not given here
[5] = target: Torsin-1A-interacting protein 2 (Homo sapiens) (UniProt Q8NFQ8); assay: LULL1 binders on small-molecule microarray, primary screen, cell lysate, human LULL1 lysate, 635/667 nm fluorescence (AID 1092); conditions: hLULL1 lysate binding, 635 nm fluorescence, higher = more signal;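 further: probe is lysate of COS7 cells overexpressing human LULL1; score merges per-feature 667 nm fluorescence with signal-to-noise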
Torsin-1A-interacting protein 2 (Homo sapiens), sequence (Q8NFQ8 whole entry, looked up): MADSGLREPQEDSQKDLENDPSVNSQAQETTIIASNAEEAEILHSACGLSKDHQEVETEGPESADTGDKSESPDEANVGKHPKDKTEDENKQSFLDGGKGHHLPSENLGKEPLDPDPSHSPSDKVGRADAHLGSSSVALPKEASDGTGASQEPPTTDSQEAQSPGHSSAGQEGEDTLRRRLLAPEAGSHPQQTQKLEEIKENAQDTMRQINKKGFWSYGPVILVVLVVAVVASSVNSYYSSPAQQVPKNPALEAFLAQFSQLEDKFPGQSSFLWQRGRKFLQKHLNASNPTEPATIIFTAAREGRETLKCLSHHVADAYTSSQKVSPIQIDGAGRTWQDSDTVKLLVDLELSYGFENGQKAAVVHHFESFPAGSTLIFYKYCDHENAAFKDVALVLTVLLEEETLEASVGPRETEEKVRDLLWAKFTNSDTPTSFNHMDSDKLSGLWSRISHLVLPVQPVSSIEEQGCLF

[6] = E. coli growth modulation, two-sided OD650, primary screen, E. coli filamentation project, strain DRC41, 24 h (AID 1093); conditions: OD650, 24 h, higher = more signal, called active from +8 up or from −8 down;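 further: MC1000 strain lacking acrAB efflux and sulA so SOS filamentation is blocked; test concentration not given here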
[7] = small-molecule microarray binders of probe aLefty2, primary screen, biochemical, biotinylated probe, 635/667 nm fluorescence (AID 1094); conditions: higher = more signal;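 further: score merges spot fluorescence near 667 nm with spot signal-to-noise ratio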
[8] = test system: Noggin (protein binding on small-molecule microarray); assay: Noggin binders on small-molecule microarray, primary screen, biochemical, 635/667 nm fluorescence (AID 1095); conditions: 635 nm fluorescence, higher = more signal;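 further: score merges 667 nm feature fluorescence with signal to noise over triplicate slides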
[9] = target: Neurogenic locus notch homolog protein 3 (Homo sapiens) (UniProt Q9UM47); assay: NOTCH3 binders on small-molecule microarray, primary screen, biochemical, 635/667 nm fluorescence (AID 1096); conditions: NOTCH3 binding, 635 nm fluorescence, higher = more signal
Neurogenic locus notch homolog protein 3 (Homo sapiens), sequence (Q9UM47 whole entry, looked up): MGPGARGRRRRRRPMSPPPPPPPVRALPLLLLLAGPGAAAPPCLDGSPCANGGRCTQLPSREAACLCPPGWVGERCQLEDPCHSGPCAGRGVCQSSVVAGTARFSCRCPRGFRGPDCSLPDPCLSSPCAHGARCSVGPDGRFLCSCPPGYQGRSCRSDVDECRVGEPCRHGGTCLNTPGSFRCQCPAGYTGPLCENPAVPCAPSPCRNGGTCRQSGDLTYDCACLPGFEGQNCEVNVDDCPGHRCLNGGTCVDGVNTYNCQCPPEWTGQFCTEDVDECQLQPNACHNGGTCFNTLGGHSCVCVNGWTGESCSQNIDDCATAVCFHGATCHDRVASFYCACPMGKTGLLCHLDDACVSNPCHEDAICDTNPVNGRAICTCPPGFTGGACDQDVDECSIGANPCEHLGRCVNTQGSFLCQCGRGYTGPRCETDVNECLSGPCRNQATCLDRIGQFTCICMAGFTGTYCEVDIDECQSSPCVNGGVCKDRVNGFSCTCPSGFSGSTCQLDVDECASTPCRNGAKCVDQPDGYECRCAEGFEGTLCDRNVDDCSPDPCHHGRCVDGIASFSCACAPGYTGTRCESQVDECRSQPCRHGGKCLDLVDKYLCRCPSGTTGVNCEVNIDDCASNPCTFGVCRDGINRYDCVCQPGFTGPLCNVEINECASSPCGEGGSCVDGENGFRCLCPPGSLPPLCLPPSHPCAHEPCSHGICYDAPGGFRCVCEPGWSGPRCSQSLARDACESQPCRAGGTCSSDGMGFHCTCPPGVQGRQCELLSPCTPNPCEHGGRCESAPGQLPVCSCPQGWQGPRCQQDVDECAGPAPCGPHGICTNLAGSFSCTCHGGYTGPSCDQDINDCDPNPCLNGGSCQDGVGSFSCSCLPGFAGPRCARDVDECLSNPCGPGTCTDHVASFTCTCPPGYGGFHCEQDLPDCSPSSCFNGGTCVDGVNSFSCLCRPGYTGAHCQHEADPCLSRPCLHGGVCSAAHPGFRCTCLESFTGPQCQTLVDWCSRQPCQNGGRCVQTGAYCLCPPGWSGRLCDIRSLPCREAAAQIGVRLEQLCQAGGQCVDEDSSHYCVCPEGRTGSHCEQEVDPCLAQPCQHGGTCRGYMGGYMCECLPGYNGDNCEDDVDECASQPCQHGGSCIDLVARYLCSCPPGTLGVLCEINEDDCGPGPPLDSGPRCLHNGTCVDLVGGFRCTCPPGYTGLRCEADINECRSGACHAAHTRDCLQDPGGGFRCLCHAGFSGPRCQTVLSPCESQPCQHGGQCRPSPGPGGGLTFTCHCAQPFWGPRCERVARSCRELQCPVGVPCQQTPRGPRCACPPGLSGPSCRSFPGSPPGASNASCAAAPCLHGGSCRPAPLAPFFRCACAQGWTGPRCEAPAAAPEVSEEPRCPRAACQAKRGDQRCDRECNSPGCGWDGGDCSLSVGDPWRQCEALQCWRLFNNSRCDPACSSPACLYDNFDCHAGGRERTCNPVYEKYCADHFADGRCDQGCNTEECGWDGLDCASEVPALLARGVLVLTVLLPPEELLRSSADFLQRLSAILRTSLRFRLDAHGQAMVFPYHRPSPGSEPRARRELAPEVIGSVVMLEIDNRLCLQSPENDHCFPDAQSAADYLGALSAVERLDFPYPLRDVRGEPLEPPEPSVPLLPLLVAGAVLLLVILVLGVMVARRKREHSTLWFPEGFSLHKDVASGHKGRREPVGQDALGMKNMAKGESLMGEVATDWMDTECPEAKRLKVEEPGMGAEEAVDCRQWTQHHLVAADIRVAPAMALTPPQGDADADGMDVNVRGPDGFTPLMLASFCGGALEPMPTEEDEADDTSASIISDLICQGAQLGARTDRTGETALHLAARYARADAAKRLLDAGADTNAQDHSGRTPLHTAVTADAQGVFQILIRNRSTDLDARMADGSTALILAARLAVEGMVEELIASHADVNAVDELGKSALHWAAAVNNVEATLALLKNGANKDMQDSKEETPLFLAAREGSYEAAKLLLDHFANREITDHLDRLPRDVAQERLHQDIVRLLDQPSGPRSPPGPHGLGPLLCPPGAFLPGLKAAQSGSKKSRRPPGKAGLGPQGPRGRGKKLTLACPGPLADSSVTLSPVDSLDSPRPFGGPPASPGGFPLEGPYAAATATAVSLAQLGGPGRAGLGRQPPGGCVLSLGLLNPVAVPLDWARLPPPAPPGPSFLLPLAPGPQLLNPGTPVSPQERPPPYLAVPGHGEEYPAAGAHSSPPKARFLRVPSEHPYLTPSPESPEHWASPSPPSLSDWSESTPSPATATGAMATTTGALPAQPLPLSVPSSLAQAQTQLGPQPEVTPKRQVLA

[10] = small-molecule microarray binders of probe aEGFR, primary screen, biochemical, biotinylated probe, 635/667 nm fluorescence (AID 1097); conditions: higher = more signal;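 further: probe is a biotinylated anti-EGFR antibody binding compounds printed on slides; score combines fluorescence near 667 nm and signal to noise of each spot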
[11] = test system: Plasmodium falciparum Sir2 (PF13_0152, Sir2A); assay: pfSir2 binders on small-molecule microarrays, primary screen, biochemical, small-molecule microarray, 635 nm fluorescence (AID 1098); conditions: small-molecule microarray binding, fluorescence 635 nm; higher = more signal;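 further: score merges spot fluorescence intensity with its signal-to-noise ratio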
[12] = small-molecule microarray binders of probe aDKK1, primary screen, biochemical, biotinylated probe, 635/667 nm fluorescence (AID 1099); conditions: higher = more signal;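 further: score merges 667nm spot fluorescence with signal to noise across triplicate slides; reference of the scale not given here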
[13] = small-molecule microarray binders of probe aCHRDL2, primary screen, biochemical, biotinylated probe, 635/667 nm fluorescence (AID 1100); conditions: higher = more signal
[14] = splicing luciferase reporter signal modulators, primary screen, spliceosome inhibition project, cell-based, HEK293, splice +/- reporter (AID 1101); conditions: luminescence, 24 h, higher = more signal, called active from +8 up or from −8 down;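 further: HEK293 cells carrying a splicing-competent luciferase reporter gene; test concentration not given here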
[15] = target: Fibroblast growth factor 10 (Homo sapiens) (UniProt O15520); assay: FGF10 binders on small-molecule microarrays, primary screen, biochemical, small-molecule microarray, 635 nm fluorescence (AID 1102); conditions: FGF10 binding, fluorescence 635 nm, higher = more signal
Fibroblast growth factor 10 (Homo sapiens), sequence (O15520 whole entry, looked up): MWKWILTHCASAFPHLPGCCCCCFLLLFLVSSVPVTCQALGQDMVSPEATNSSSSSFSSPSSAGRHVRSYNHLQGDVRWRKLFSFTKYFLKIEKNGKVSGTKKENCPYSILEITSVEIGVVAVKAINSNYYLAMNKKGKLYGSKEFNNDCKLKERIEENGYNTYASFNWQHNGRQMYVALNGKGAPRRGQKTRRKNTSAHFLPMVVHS

[16] = test system: glycogen synthase kinase-3 (GSK3A per assay name; protocol says GSK3B); assay: GSK3 binders on small-molecule microarrays, primary screen, biochemical, small-molecule microarray, 635 nm fluorescence, GSK3A (AID 1103); conditions: small-molecule microarray binding, fluorescence 635 nm; higher = more signal; further: the record names both GSK3A and GSK3B
[17] = target: Epidermal growth factor receptor (Homo sapiens) (UniProt P00533); assay: EGFR binders on small-molecule microarrays, primary screen, biochemical, small-molecule microarray, 635 nm fluorescence (AID 1104); conditions: EGFR binding, higher = more signal;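 further: score merges 667 nm emission intensity with spot signal to noise over triplicate slides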
Epidermal growth factor receptor (Homo sapiens), sequence (P00533 whole entry, looked up): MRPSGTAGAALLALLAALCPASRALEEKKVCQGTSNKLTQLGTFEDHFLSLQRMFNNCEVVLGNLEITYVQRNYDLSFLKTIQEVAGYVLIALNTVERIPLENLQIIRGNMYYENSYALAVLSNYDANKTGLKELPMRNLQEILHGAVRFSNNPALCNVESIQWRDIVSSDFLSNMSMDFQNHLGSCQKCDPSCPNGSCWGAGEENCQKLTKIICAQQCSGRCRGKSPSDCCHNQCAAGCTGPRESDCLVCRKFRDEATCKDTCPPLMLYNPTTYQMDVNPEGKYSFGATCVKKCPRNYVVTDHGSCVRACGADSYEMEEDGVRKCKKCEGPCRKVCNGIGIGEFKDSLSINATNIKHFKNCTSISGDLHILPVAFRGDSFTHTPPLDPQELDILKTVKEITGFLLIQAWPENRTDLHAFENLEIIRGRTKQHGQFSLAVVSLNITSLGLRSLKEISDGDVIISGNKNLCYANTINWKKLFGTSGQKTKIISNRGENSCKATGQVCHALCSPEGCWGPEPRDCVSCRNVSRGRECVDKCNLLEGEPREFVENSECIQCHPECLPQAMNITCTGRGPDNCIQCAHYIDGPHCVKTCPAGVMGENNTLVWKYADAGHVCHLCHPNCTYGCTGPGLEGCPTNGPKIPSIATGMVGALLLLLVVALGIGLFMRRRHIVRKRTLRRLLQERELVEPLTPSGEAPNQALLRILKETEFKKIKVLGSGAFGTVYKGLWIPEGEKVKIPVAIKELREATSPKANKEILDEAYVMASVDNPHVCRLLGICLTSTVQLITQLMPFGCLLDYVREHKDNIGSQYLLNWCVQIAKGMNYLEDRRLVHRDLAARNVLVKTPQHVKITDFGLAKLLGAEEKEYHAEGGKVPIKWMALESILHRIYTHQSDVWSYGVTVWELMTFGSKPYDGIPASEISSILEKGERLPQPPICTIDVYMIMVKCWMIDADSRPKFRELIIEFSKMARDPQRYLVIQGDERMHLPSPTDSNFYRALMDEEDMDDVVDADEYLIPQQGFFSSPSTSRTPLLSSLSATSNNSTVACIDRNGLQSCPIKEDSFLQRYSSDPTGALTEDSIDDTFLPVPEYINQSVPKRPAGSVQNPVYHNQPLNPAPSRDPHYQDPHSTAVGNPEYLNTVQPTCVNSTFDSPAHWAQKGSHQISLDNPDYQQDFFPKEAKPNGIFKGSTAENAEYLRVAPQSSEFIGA

[18] = target: Follistatin-related protein 3 (Homo sapiens) (UniProt O95633); assay: FSTL3 binders on small-molecule microarrays, primary screen, biochemical, small-molecule microarray, 635 nm fluorescence (AID 1105); conditions: FSTL3 binding, higher = more signal;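 further: score merges emission near 667 nm and signal to noise per printed spot across three slides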
Follistatin-related protein 3 (Homo sapiens), sequence (O95633 whole entry, looked up): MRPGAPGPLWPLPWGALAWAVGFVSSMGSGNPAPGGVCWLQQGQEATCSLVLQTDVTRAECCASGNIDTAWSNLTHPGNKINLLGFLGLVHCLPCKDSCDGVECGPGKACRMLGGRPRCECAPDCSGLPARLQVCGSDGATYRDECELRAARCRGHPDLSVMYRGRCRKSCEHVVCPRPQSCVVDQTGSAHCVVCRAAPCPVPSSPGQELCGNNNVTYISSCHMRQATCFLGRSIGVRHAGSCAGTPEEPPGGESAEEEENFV

[19] = target: Dickkopf-related protein 1 (Homo sapiens) (UniProt O94907); assay: DKK1 binders on small-molecule microarrays, primary screen, biochemical, small-molecule microarray, 635 nm fluorescence scan (AID 1106); conditions: DKK1 binding, higher = more signal;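 further: score merges emission near 667 nm with signal to noise over three replicate slides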
Dickkopf-related protein 1 (Homo sapiens), sequence (O94907 whole entry, looked up): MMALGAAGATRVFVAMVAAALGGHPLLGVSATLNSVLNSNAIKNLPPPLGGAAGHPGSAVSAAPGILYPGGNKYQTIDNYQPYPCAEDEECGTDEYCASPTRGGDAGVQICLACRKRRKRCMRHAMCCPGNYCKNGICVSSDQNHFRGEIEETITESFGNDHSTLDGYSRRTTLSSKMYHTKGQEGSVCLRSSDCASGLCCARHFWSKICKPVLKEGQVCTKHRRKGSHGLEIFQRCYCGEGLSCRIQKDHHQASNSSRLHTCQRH

[20] = test system: Inhibin beta A chain (activin A); assay: INHBA (activin A) binders on microarrays, primary screen, biochemical, small-molecule microarray, 635 nm fluorescence scan (AID 1107); conditions: small-molecule microarray binding, higher = more signal;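 further: mouse activin A protein probed at 4.33 µg/mL on printed slides; score merges bound-protein fluorescence near 667 nm with spot signal-to-noise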

SMILES | composite z-score [1] | z-score [2] | z-score [3] | z-score [4] | composite z-score [5] | z-score [6] | composite z-score [7] | composite z-score [8] | composite z-score [9] | composite z-score [10] | composite z-score [11] | composite z-score [12] | composite z-score [13] | z-score [14] | composite z-score [15] | composite z-score [16] | composite z-score [17] | composite z-score [18] | composite z-score [19] | composite z-score [20]
CCOC(=O)C1=CC[C@@H](c2ccccc2)N(S(=O)(=O)c2ccc(C)cc2)[C@H]1c1ccccc1I | 0.98 | -0.323 (inactive) | 0.666 (inactive) | 0.607 (inactive) | 2.63 | -0.162 (inactive) | 0.52 | 0.22 | 1.06 | 0.0321 | 0.88 | 0.655 | 1.13 | -0.0553 (inactive) | 0.619 | 0.698 | 0.467 | 0.806 | 0.254 | 0.471
C[C@@H]1ON(c2ccc(I)cc2)[C@H](c2cccc(NC(=O)OCC3c4ccccc4-c4ccccc43)c2)[C@H]1C(=O)N1C(=O)OC[C@H]1Cc1ccccc1 | 0.908 | 0.882 (inactive) | 0.534 (inactive) | 1.33 (inactive) | 0.77 | 1.28 (inactive) | 0.437 | 0.493 | 0.893 | 0.0773 | 0.683 | 1.04 | -0.387 | -0.271 (inactive) | 0.252 | 0.529 | 0.325 | 0.951 | 1.05 | 0.529
CN(C)C(=O)[C@]1(Cc2ccccc2)N=C(c2ccc(OCCCO)cc2)O[C@@H]1c1ccccc1CN=[N+]=[N-] | 1.53 | -1.8 (inactive) | -0.531 (inactive) | -0.293 (inactive) | 3.15 | 0.702 (inactive) | -0.0153 | 0.605 | 1.07 | 0.0176 | 0.978 | 0.143 | 0.591 | -0.741 (inactive) | 1.23 | 1.33 | 0.0699 | 0.741 | -0.124 | 0.406
O=C(NCCN1CCOCC1)[C@@H]1c2ccccc2C(=O)N(Cc2ccc(OC(F)(F)F)cc2)[C@H]1c1ccc(CO)cc1 | 1.19 | -1.58 (inactive) | -0.748 (inactive) | -0.846 (inactive) | 3.09 | 0.0461 (inactive) | -0.0766 | 0.0807 | -0.0807 | -0.126 | -0.0284 | 0.0779 | 1.18 | 0.709 (inactive) | -0.738 | 0.0049 | -0.611 | 0.417 | -1.14 | -0.252
CC(=O)OCC1C2CC[C@H]3C(OCc4ccc(F)cc4C(F)(F)F)OC[C@]4(C)[C@H]3C2=C(CN4C(=O)OC(C)(C)C)[C@H](C)C1COC(C)=O (stereo not given in full) | -0.025 | 1.56 (inactive) | 2.04 (inactive) | 1.15 (inactive) | 1.35 | -1.36 (inactive) | 0.054 | 1.2 | -0.439 | -0.0512 | 0.547 | 0.547 | 1.06 | -0.329 (inactive) | 0.398 | -0.466 | -1.08 | -0.925 | -1.31 | 0.838
COC(=O)[C@@]1(Cc2ccc(F)cc2)[C@H]2c3cc(C(=O)N4CCCC4)n(Cc4cc(F)cc5c4OCOC5)c3C[C@H]2CN1C(=O)c1ccccc1 | 0.272 | 0.494 (inactive) | 1.57 (inactive) | 3.33 (inactive) | 0.423 | -0.0269 (inactive) | 0.299 | 0.739 | 1.12 | 0.36 | 0.672 | 1.14 | 1.06 | -0.844 (inactive) | 0.762 | -0.0785 | 0.0228 | 1.3 | -0.334 | 0.888
O=C(NC1CC1)[C@@H]1c2ccccc2C(=O)N(CC23CC4CC(CC(C4)C2)C3)[C@H]1c1ccc(CO)cc1 | 1.53 | -0.706 (inactive) | -0.682 (inactive) | -0.437 (inactive) | 3.15 | -0.103 (inactive) | -0.2 | 1.47 | 1.02 | 0.0201 | 0.728 | -0.226 | -0.0162 | -0.724 (inactive) | 1.41 | 1.32 | 1.03 | 1.43 | 1.28 | 0.372
O=C1NC(=O)C2C1C=CC(C(O)c1ccc([N+](=O)[O-])cc1)N2Nc1ccccn1 (stereo not given) | -0.453 | -0.0716 (inactive) | 0.917 (inactive) | 0.346 (inactive) | 0.307 | -0.562 (inactive) | -0.0218 | 0.241 | -0.432 | -0.0355 | -0.0076 | 0.0152 | 0.14 | 1.34 (inactive) | 0.32 | -0.34 | 0.633 | -0.0907 | 0.328 | 0.854
Cc1ccc(S[C@]2(C(=O)NCCCN(C)C)CC(=O)N(Cc3ccccc3C(F)(F)F)[C@@H]2c2ccc(CO)cc2I)cc1 | 0.349 | -1.34 (inactive) | -3.27 (inactive) | 0.0267 (inactive) | 3.18 | -0.328 (inactive) | -0.323 | -0.496 | -0.174 | -0.378 | 1.18 | -0.473 | -0.464 | -0.425 (inactive) | -0.54 | -0.605 | -1.04 | -0.402 | -1.25 | 0.812
O=C1N(CCS(=O)(=O)c2ccccc2)c2ccccc2C[C@]12N=C(c1ccc(OCCCO)cc1)O[C@@H]2c1ccccc1 | 1.48 | 2.51 (inactive) | 0.762 (inactive) | 4.39 (inactive) | 3.12 | 0.568 (inactive) | 0.225 | 0.83 | 1.09 | -0.164 | 1.23 | 0.924 | 0.775 | 0.276 (inactive) | 1.02 | 1.19 | 0.468 | 1.34 | 1.01 | 0.865
